A number with no mark means an inactive call. Records with an inconclusive call do not appear. Active and inactive are the calls of the source. Unless noted, the call rests on the fitted dose curve; in most records, active means well fitted curve in the direction sought with a large enough effect in the repeat runs; inconclusive means weak or mixed curves; inactive means no such curve, though single readings can be large; an effect the other way counts as inactive or inconclusive.

Assay [1] is described as follows: A CellTox Green Cytotoxicity Assay to monitor cytotoxicity in HepG2 cells - 24 hour (AID 1224878). Further: nearly all actives have a fitted effect of over 45% in size. The method, boiled down: (§1)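 Real-time cytotoxicity: fluorescence of a cell-impermeant cyanine dye binding DNA of dead HepG2 cells, measured repeatedly (0–40 h) during compound exposure at 37 C. Cells seeded 600/well with reagent, dosed after 5 h.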
Assay [2] in a line: A CellTox Green Cytotoxicity Assay to monitor cytotoxicity in HepG2 cells - 40 hour (AID 1224879). Further: nearly all actives have a fitted effect of over 40% in size. The method in brief:
as §1

Assay [3] is described as follows: qHTS RealTime-Glo MT Cell Viability Assay in HEK293 cells - 0 hour (AID 1224880). Further: top concentration of the series differs between compounds; nearly all actives have a fitted effect of over 45% in size. The method, boiled down: (§2)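 Luminescence, which tracks viable cell number through reduction of the prosubstrate to a NanoLuc substrate, was read over continuous 37 C culture. Cells (600/well) were premixed with reagent and rested 5 h before 23 nL of compound in DMSO was pinned.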
A general note: In qHTS, concentration-response curves come from the screen itself.

The nature of assay [4]: A CellTox Green Cytotoxicity Assay to monitor cytotoxicity in HEK293 cells - 32 hour (AID 1224881). Further: nearly all actives have a fitted effect of over 40% in size. The method in brief: (§3)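 Fluorescence from a DNA-binding dye excluded by viable cells was measured repeatedly in the same HEK293 wells (600 cells/well) during continuous compound exposure at 37 C. Each assay gives one read point: 0, 8, 16, 24, 32 or 40 h.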
Assay [5] in a line: A CellTox Green Cytotoxicity Assay to monitor cytotoxicity in HepG2 cells - 0 hour (AID 1224882). Further: nearly all actives have a fitted effect of over 35% in size. The method, boiled down: as §1
Assay [6] can be described thus: A CellTox Green Cytotoxicity Assay to monitor cytotoxicity in HepG2 cells - 32 hour (AID 1224883). Further: nearly all actives have a fitted effect of over 50% in size. The method, boiled down:
as §1

Assay [7] can be described thus: A CellTox Green Cytotoxicity Assay to monitor cytotoxicity in HEK293 cells - 8 hour (AID 1224884). Further: nearly all actives have a fitted effect of over 35% in size. The method in brief: as §3
Assay [8] can be described thus: qHTS RealTime-Glo MT Cell Viability Assay in HEK293 cells - 24 hour (AID 1224886). Further: top concentration of the series differs between compounds; nearly all actives have a fitted effect of over 50% in size. The method, boiled down:
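Reads taken at 0, 8, 16, 24, 32 and 40 h from the same wells. HEK293 cells (600/well) carried RealTime-Glo reagents from seeding, with compound added after a 5 h settle at 37 C.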

Assay [9] in a line: qHTS RealTime-Glo MT Cell Viability Assay in HEK293 cells - 8 hour (AID 1224887). Further: top concentration of the series differs between compounds; nearly all actives have a fitted effect of over 50% in size. The method in brief:
as §2

The nature of assay [10]: A CellTox Green Cytotoxicity Assay to monitor cytotoxicity in HEK293 cells - 16 hour (AID 1224888). Further: nearly all actives have a fitted effect of over 35% in size. The method, boiled down:
as §3

The nature of assay [11]: A CellTox Green Cytotoxicity Assay to monitor cytotoxicity in HepG2 cells - 8 hour (AID 1224890). Further: nearly all actives have a fitted effect of over 45% in size. The method, boiled down:
as §1

Assay [12] can be described thus: qHTS assay to identify small molecule antagonists of the estrogen receptor alpha (ER-alpha) signaling pathway using the BG1 cell line in the presence of 0.1 nM 17-beta-estradiol - cell viability counter screen (AID 1259241). Further: nearly all actives have a fitted effect of over 40% in size. The method in brief:
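Following 5 days in phenol red-free medium with charcoal-stripped serum, VM7Luc4E2 cells received test compounds alongside 0.1 nM 17beta-estradiol (final) at 37C for 22 hr. Live cells were then quantified via protease-substrate fluorescence.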

A short description of assay [13]: qHTS assay to identify small molecule antagonists of the androgen receptor (AR) signaling pathway using the MDA cell line in the presence of 0.5 nM R1881 - cell viability counter screen (AID 1259242). Further: nearly all actives have a fitted effect of over 45% in size. The method in brief: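 Live-cell protease activity was measured by CellTiter-Fluor fluorescence after 30 min. Before that, MDA-kb2 MMTV-luciferase cells had 16 hr at 37C without CO2, exposed to test compounds and 0.5 nM R1881 final.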

A short description of assay [14]: qHTS assay to identify small molecule phospholipidosis (PLD) inducers (AID 1259344; active means well fitted curve in the direction sought with a large enough effect; an effect the other way counts as inactive or inconclusive; further: potency means the concentration at half of the fitted maximal effect). The method in brief:
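Image-based: LipidTOX Red pit count/intensity per well and per cell; HepG2, 24 h compound at 37 C, PFA fixation, Hoechst counterstain.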

Assay [15] can be described thus: qHTS assay to identify small molecule HDAC inhibitors (AID 1259364). The method, boiled down:
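Luminescence read after 30 min room-temperature HDAC-Glo incubation measures cellular class I/II HDAC activity. Compounds were applied for 2 hr at 37 C to HCT-116 wild-type cells seeded the day before.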

Assay [16] can be described thus: qHTS assay to identify small molecule HDAC inhibitors - cell viability counter screen (AID 1259365). Further: series mostly up to about 92 µM; nearly all actives have a fitted effect of over 50% in size. The method, boiled down: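 HCT-116 wild-type, overnight attachment; 2hr drug exposure, 37C; CellTiter-Glo luminescent ATP readout after 30min RT.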
A short description of assay [17]: qHTS RealTime-Glo MT Cell Viability Assay in HepG2 cells - 16 hour (AID 1224885). Further: nearly all actives have a fitted effect of over 50% in size. The method in brief:
(§4)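 HepG2 suspension premixed with RealTime-Glo reagents is plated at 600 cells per well and left 5 h at 37 C/5% CO2. Compounds in DMSO then go in, and bioluminescence reflecting viable cell number is recorded over 40 h.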

Assay [18] in a line: qHTS RealTime-Glo MT Cell Viability Assay in HepG2 cells - 0 hour (AID 1224889). Further: nearly all actives have a fitted effect of over 50% in size. The method, boiled down:
as §4

The target in assay [19] is Estrogen receptor (Homo sapiens) (UniProt P03372). Nature of the assay: qHTS assay to identify small molecule antagonists of the estrogen receptor alpha (ER-alpha) signaling pathway using the BG1 cell line in the presence of 0.1 nM 17-beta-estradiol (AID 1259244). Further: nearly all actives have a fitted effect of over 50% in size. The method, boiled down:
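Luciferase luminescence (ONE-Glo, 30 min at room temperature) was read after 22 hr at 37C exposure to compounds plus 17beta-estradiol at 0.1 nM final. Cells were VM7Luc4E2 with endogenous ER-alpha and an ERE-driven luciferase, pre-cultured 5 days in hormone-depleted medium.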

Assay [20] concerns the target Androgen receptor (Homo sapiens) (UniProt P10275). The experiment in a line: qHTS assay to identify small molecule antagonists of the androgen receptor (AR) signaling pathway using the MDA cell line in the presence of 0.5 nM R1881 (AID 1259243). Further: nearly all actives have a fitted effect of over 50% in size. The method, boiled down: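 Luminescent reporter readout (ONE-Glo, 30 min, room temperature) after 16 hr co-treatment of MDA-kb2 cells with test compounds and 0.5 nM R1881 final, at 37C without CO2. The MMTV-driven luciferase responds to both AR and GR.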

Sequence of Estrogen receptor (Homo sapiens) (P03372 whole entry, looked up): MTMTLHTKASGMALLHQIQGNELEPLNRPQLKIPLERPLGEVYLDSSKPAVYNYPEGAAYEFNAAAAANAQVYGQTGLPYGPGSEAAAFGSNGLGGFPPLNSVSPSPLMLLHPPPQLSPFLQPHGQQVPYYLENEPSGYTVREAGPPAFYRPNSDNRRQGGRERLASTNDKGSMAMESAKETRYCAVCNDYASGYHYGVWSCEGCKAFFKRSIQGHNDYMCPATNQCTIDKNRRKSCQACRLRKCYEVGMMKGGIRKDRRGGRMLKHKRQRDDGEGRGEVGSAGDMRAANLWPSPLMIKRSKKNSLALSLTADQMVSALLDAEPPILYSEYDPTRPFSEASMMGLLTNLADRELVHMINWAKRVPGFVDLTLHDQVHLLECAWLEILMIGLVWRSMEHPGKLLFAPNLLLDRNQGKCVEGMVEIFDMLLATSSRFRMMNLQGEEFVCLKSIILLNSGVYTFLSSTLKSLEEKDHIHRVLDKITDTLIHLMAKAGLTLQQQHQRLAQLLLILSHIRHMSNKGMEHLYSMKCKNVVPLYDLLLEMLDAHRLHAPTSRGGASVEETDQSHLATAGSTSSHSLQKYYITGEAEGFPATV
Sequence of Androgen receptor (Homo sapiens) (P10275 whole entry, looked up): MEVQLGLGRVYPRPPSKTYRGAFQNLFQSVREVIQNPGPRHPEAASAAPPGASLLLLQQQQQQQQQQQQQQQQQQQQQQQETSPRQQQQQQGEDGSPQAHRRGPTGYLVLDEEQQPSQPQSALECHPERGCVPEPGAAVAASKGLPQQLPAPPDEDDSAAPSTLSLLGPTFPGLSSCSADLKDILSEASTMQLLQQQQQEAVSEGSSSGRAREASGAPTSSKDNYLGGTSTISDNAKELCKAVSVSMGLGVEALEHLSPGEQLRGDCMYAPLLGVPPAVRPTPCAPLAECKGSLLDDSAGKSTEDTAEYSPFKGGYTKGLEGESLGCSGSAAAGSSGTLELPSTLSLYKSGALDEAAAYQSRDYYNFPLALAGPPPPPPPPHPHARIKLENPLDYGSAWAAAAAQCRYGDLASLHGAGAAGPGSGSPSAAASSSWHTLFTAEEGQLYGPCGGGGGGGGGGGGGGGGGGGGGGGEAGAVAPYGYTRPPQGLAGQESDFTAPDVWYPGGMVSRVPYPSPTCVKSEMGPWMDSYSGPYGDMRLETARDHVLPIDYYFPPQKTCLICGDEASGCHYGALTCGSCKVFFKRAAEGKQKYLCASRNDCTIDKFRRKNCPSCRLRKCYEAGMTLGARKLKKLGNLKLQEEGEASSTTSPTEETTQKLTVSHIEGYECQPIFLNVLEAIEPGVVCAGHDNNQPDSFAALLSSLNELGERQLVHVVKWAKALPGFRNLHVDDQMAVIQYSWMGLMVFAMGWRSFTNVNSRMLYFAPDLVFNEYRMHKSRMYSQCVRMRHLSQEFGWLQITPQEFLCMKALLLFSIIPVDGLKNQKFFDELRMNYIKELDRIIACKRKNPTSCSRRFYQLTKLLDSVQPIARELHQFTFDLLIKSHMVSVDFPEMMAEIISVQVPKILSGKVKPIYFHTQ

In the case of `COc1cc(C(=O)NC2CCCNC2)cc(OC)c1OC` (stereo not given), the Potency result in [1], in assay [2], in [3], in assay [4], in assay [5] and in assay [6] was “inactive” throughout. Moreover, the Potency entry in assay [7], in assay [10], in [11], in assay [14] and in assay [15] was “inactive” each time. Further, the call in assay [8], in assay [9], in assay [12], in assay [13] and in assay [16] was inactive.
As to `OCCC(F)(F)C(F)(F)C(F)(F)C(F)(F)C(F)(F)C(F)(F)F`, the Potency result in [2], in assay [3], in [4], in assay [5], in assay [6] and in assay [7] was “inactive” in each case. In addition, the Potency entry in assay [10], in assay [18], in assay [11] and in [15] was “inactive” throughout. The outcome in assay [17], in [8], in [9], in [12], in [13] and in assay [19] was inactive.
As to `C/C(Cl)=C/CCl`, the Potency result in assay [1], in assay [2], in [3], in [4], in assay [5] and in [6] was “inactive” in each case. Also, the Potency result in [7], in [10], in assay [18], in assay [11], in assay [20] and in assay [15] was “inactive” in each case. Further, the compound was called inactive in assay [17], in [9], in assay [12] and in assay [19].
With `N=C(N)S(=O)O`, the Potency result in assay [1], in [2], in [3], in assay [4], in [5] and in assay [6] was “inactive” in each case. In addition, the Potency result in [7], in [10], in assay [18], in [11] and in assay [15] was “inactive” each time. For the same compound, the outcome in assay [17], in assay [9], in assay [12], in assay [19] and in [16] was inactive.
For `C=C(C)C(=O)OCCCC`, the Potency result in assay [2], in assay [3], in [4], in assay [5], in [6] and in assay [7] was “inactive” throughout. Also, the Potency entry in assay [10], in [18], in [11], in assay [20] and in assay [15] was “inactive” throughout. Moreover, the compound was called inactive in [17], in [8], in assay [9], in assay [12], in assay [13] and in assay [16].
With `CC1=C(O)C(=O)CO1`, the Potency result in [1], in assay [2], in assay [3], in assay [4], in assay [5] and in assay [6] was “inactive” throughout. The Potency result in assay [7], in assay [10], in [18], in [11] and in [15] was “inactive” each time. The compound was called inactive in assay [17], in assay [9], in [12], in assay [19] and in assay [16].
Regarding `NNC(=O)OCc1ccccc1`, the Potency entry in assay [1], in assay [2], in assay [4], in assay [5], in assay [6] and in [7] was “inactive” throughout. For the same compound, the Potency result in [10], in assay [18], in assay [11], in [20] and in assay [15] was “inactive” throughout. Besides, the outcome in [17], in [8], in assay [9], in [12], in assay [13] and in assay [19] was inactive. Further, the result in [16] was inactive.
Consider `CCCCCC(CC)OC(=O)CCCOc1ccc(Cl)cc1Cl` (stereo not given), for which the Potency result in assay [1], in [2], in [3], in [4], in assay [5] and in assay [6] was “inactive” in each case. The Potency entry in assay [7], in assay [10], in assay [18], in assay [11] and in assay [15] was “inactive” in each case. Further, the call in [8], in assay [9], in assay [12], in [13] and in assay [16] was inactive.
Regarding `CC(=O)SC[C@@H](C)C(=O)N1CCC[C@H]1C(=O)N[C@@H](Cc1ccccc1)C(=O)O`, the Potency entry in assay [2], in [3], in assay [4], in assay [5], in assay [6] and in assay [7] was “inactive” throughout. Besides, the Potency result in assay [10], in assay [18], in assay [11] and in assay [15] was “inactive” each time. The outcome in assay [17], in [8], in assay [9], in [12], in [13] and in assay [19] was inactive. The call in assay [16] was inactive. Moreover, in assay [14], the Potency was 3.55 µM (active).
As for `CCOCCOCCOC(C)=O`, the Potency result in [2], in [3], in [4], in assay [5], in [6] and in assay [7] was “inactive” each time. Also, the Potency entry in [10], in assay [18], in [11] and in [15] was “inactive” throughout. In addition, the compound was classed as inactive in assay [17], in assay [9], in [12] and in assay [16].
Regarding `C[C@H]1COc2c(C3(N)CC3)c(F)cc3c(=O)c(C(=O)O)cn1c23`, the Potency result in assay [2], in assay [3], in [4], in assay [5], in [6] and in assay [7] was “inactive” each time. Besides, the Potency entry in assay [10], in [18], in assay [11], in assay [14] and in assay [15] was “inactive” in each case. Moreover, the result in [17], in assay [8], in assay [9], in assay [12], in [13] and in [16] was inactive.

The record behind these values is PubChem BioAssay (Tox21).
